Records with an inconclusive call do not appear. Active and inactive are the calls of the source.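 The calls were made as follows: active = toxic at all three exposure times, half-maximal drop reached within twice the top dose; inconclusive = exposure times disagree, or curves are weak, flat or poorly fitted; inactive = inactive at every exposure time.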
Test: HT-29 colorectal cell cytotoxicity, late-stage follow-up, mechanism study for HRAS target identification, Alamar Blue fluorescence, several timepoints, dry powder (AID 720619)
Details: HT-29 viability
[1] = 48 h, at 35 µM (top of the series)

SMILES | activity, lower = more toxic [1] | activity, lower = more toxic (8 h treatment, at 35 µM) [%]
CCC(=O)N(c1ccc(OC)c(Cl)c1)C(C(=O)NCCc1ccccc1)c1cccs1 (centres undefined) | 32.2% (inactive) | 5.18
Cc1onc(C(=O)N2CCN(C(c3ccncc3)c3ccncc3)CC2)c1[N+](=O)[O-] | 7.85% (inactive) | -3.11
